Source: PubChem BioAssay
Most compounds without a hit are left out; they make up all but 21% or so of the library.
Pf growth 48h = P. falciparum growth inhibition at 48 hours (one generation) | P. falciparum luciferase growth in erythrocytes, 48 h | Potency, µM (doses to about 28.7 µM), most hits filed as inhibitors | 310,000 tested, 5.9% active | AID 504832
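Read-out is firefly luciferase luminescence from an integrated reporter in P. falciparum, so falling signal marks reduced parasite growth. Infected erythrocytes were at 2% hematocrit and 0.1% parasitemia (final) in Albumax-supplemented RPMI 1640.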
CHX counter = affects cycloheximide protein synthesis inhibition readout, counter-screen; max response, %; 300,000 tested, 12% active; cell reporter, cycloheximide protein synthesis inhibition counterscreen; in the data active = max response mostly above about 13%, no sharp cut-off; inactive = mostly below about 14%; note: read at 38.3 µM for the half of the compounds with a filed dose
Shiga toxin inh = inhibitors of Shiga toxin in Vero cells; inhibition, % at 38.7 µM; Vero cells, Shiga toxin protein synthesis inhibition reporter; 290,000 tested, 9.2% active; in the data active = inhibition mostly above about 28%, no sharp cut-off; inactive = mostly below about 43%
SARS PLpro yeast = inhibitors of SARS-CoV papain-like protease in yeast | S. cerevisiae expressing SARS-CoV PLpro, growth rescue | Potency, µM (doses to about 32.9 µM), actives largely listed as activators | 330,000 tested, 0.19% active; calls by dose curve; note: nearly all actives have a fitted effect of over 55% in size
Pf growth 96h = P. falciparum growth inhibition at 96 hours; P. falciparum luciferase reporter growth, 96 h; Potency, µM (doses to about 28.7 µM), usual class: inhibitors; 320,000 tested, 6.9% active; AID 504834
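Two-generation exposure (96 h) targets delayed-death phenotype. Reporter parasites carrying integrated firefly luciferase, in red cells at 2% hematocrit and 0.05% parasitemia final, kept at 37 C, 5% CO2; luminescence loss indicates inhibition.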
NS1 inh = blocks influenza NS1 protein function | Potency, µM (doses to about 46.1 µM) | 270,000 tested, 0.4% active | AID 2326; calls by dose curve; note: actives are rising curves; nearly all actives have a fitted effect of over 50% in size
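Read-out: OD600 growth recovery of NS1-expressing budding yeast. Cells grown overnight at 30C in -URA glucose medium, washed, resuspended and diluted 1:100 in 2% galactose assay medium, pH 6.0. Same strain lacking NS1 served as positive control.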
Of the large screens only hits and unclear results are named; the others gave an inactive call; ! = repeats disagree. Unless noted, calls come from the whole dose curve; as a rule, active = well fitted inhibition curve with a large enough effect; inconclusive = small, poorly fitted or top-dose-only effect, or another doubt; inactive = no such curve, though single readings can be large or run the other way.

COc1cccc(O)c1CN1CCC(C(=O)Nc2ccc(Oc3cccnc3)cc2)CC1	Pf growth 48h inconclusive
CCn1cc(C(=O)O)c(=O)c2cnc(N3CCN(C(=O)Nc4ccccc4)CC3)nc21	none (no result: Pf growth 48h, CHX counter, Shiga toxin inh, SARS PLpro yeast, Pf growth 96h)
Cc1csc(=Nc2cccnc2)n1Cc1ccco1	Pf growth 96h inconclusive (no result: NS1 inh)
COc1cc(C(=O)N/N=C/c2sccc2C)cc(OC)c1OC	none (no result: NS1 inh)
Cc1ccc(CNC(=O)c2cc3c(=O)n(C)c4ccccc4c3n2C)o1	Pf growth 96h 9.3µM (no result: Pf growth 48h)
Cc1cccc(NC(=O)c2ccc(S(=O)(=O)C(F)F)cc2)c1C	CHX counter 16
CC(C)[C@@]1(NC(=O)[C@H]2CC3c4cccc5[nH]cc(c45)C[C@H]3N(C)C2)O[C@@]2(O)C3CCCN3C(=O)[C@@H](Cc3ccccc3)N2C1=O (stereo partly specified)	Pf growth 48h 1.5µM, Pf growth 96h 8.5µM (no result: CHX counter, Shiga toxin inh, SARS PLpro yeast, NS1 inh)
O=C(Cc1cccs1)N1CCN(S(=O)(=O)c2ccccc2)CC1	Pf growth 96h 13µM
CCn1ccc(C(=O)NC2CCCC2)n1	none
COC(=O)c1cc(C(C)=O)c(C)[nH]c1=O	Pf growth 96h 5.2µM
Cc1cc(C)cc(NC(=O)c2ccc(S(=O)(=O)C(F)F)cc2)c1	none
O=C(NCCc1ccccc1)c1ccc(Cl)c(S(=O)(=O)N2CCCC2)c1	Pf growth 96h 10µM
CN1C(=O)CC2(C=CC(=O)C=C2OC(=O)c2ccccc2)c2ccccc21 (stereo unspecified)	none (no result: Pf growth 48h, SARS PLpro yeast, Pf growth 96h, NS1 inh)
CCc1cc(C(=O)COc2ccccc2F)c(O)cc1O	Pf growth 48h inconclusive, CHX counter 28, Pf growth 96h inconclusive
CCOCN(C(=O)CCl)c1c(C)cccc1CC	Pf growth 48h 13µM, Pf growth 96h inconclusive (no result: CHX counter, Shiga toxin inh, NS1 inh)
Cc1cc(CN(C)C(=O)CC2C(=O)NCCN2Cc2ccc(-c3ccccc3)cc2)on1 (stereo unspecified)	Pf growth 96h 10µM
COc1ccc(-n2c(CN3CCN(Cc4ccccc4)CC3)nc3ccc([N+](=O)[O-])cc3c2=O)c(OC)c1	Pf growth 48h inconclusive, Pf growth 96h inconclusive
COc1ccc(-c2nn(Cc3ccccc3)cc2C(=O)N2CCN(c3ncccn3)CC2)cc1	Pf growth 48h 13µM, Pf growth 96h inconclusive (no result: CHX counter, Shiga toxin inh, NS1 inh)
COc1cccc(N2CCN(C(=O)CN(c3cc(C)cc(C)c3)S(=O)(=O)c3c(C)noc3C)CC2)c1	Pf growth 48h inconclusive, Pf growth 96h 10µM
Oc1ccccc1CNCCCNCc1ccccc1O	Pf growth 48h 8.28µM
CNC(=O)CC1C(=O)N(c2ccc(OC)cc2)C(=S)N1NC(=O)c1cccc(F)c1 (stereo unspecified)	none
COc1cccc(C2C3=C(N=c4s/c(=C\c5ccc(OCC(=O)O)cc5)c(=O)n42)c2ccccc2CC3)c1 (stereo unspecified)	Pf growth 48h inconclusive, Pf growth 96h inconclusive, NS1 inh inconclusive
CCC(CC)COC(=O)C1=C(C)NC(=O)NC1c1ccc2c(c1)OCO2 (stereo unspecified)	Pf growth 96h 0.928µM
COc1ccc(OC)c(NC(=O)CSc2ccc(-c3ccco3)nn2)c1	Pf growth 96h inconclusive
S=c1[nH]nc(C2CCCCC2)n1/N=C/c1ccccn1	none
CCc1ccc2oc(-c3ccc(OC)cc3)cc(=Nc3c(C)n(C)n(-c4ccccc4)c3=O)c2c1	CHX counter 63, Shiga toxin inh 127, Pf growth 96h inconclusive (no result: NS1 inh)
Cc1nn(Cc2ccc(Cl)cc2)c(C)c1NC(=O)C1CC=CCC1C(=O)O (stereo unspecified)	Pf growth 48h inconclusive
COc1cccc(NC(=O)CN(C)C(=O)c2ccc3c(c2)S(=O)(=O)N=C2CCCCCN23)c1	none (no result: CHX counter, Shiga toxin inh, NS1 inh)
COc1ccc(C2(C(=O)c3ccccc3)C(=O)c3ccccc3C2=O)cc1	Pf growth 48h inconclusive, CHX counter 14
C=CCn1c(C)cc(C(=O)CSc2nc3ccccc3o2)c1C	CHX counter 62, Shiga toxin inh 110, Pf growth 96h inconclusive
Cc1cccc(C(=O)Nc2ccc(Cl)cc2C(=O)c2ccccc2)c1	Pf growth 48h inconclusive, Pf growth 96h inconclusive
N/C(=N/OC(=O)c1cccc([N+](=O)[O-])c1)c1cccc([N+](=O)[O-])c1	none
CSc1nc(=O)n2cc(C)ccc2n1	none
O=C(/C=C/c1ccccc1)CC(O)(c1ccccc1)C(F)(F)C(F)F (stereo unspecified)	Pf growth 96h 7.38µM (no result: Pf growth 48h)
Cc1ccc(NC(=S)N(Cc2cccs2)Cc2cc3cccc(C)c3[nH]c2=O)cc1	Pf growth 96h 7.38µM
Brc1ccc(NCc2cccc3ccccc23)nc1	CHX counter 26.5 (no result: Pf growth 48h)
COc1ccc(COC(=O)C2=C(C)NC(=O)NC2c2ccc(F)cc2)cc1 (stereo unspecified)	Pf growth 48h inconclusive, Pf growth 96h 2.94µM
O=C(O)CC/C(=N/NC(=O)c1cccs1)c1ccccc1	CHX counter 77, Shiga toxin inh 24
COc1ccc(C(OCC(O)CN(C)C2CCCCC2)c2ccc(OC)cc2)cc1 (stereo unspecified)	Pf growth 48h inconclusive, Pf growth 96h inconclusive
CCOc1ccc(CN(C)CC(O)COC(c2ccc(OC)cc2)c2ccc(OC)cc2)cc1 (stereo unspecified)	Pf growth 48h 10µM, Pf growth 96h 10µM
CC1Cc2ccccc2N1CC(=O)Nc1ccc2c(c1)OCCCO2 (stereo unspecified)	Pf growth 48h inconclusive, Pf growth 96h 11.7µM (no result: CHX counter, Shiga toxin inh, NS1 inh)
COc1ccc(N2CCN(C(=O)COC(=O)COc3cccc(C(F)(F)F)c3)CC2)cc1	none (no result: CHX counter, Shiga toxin inh, NS1 inh)
CC1C(=O)C(C)C(c2cccc(Br)c2)NC1c1cccc(Br)c1 (stereo unspecified)	Pf growth 96h inconclusive
CCCCn1c(N)c(N(CCOC)C(=O)CCCc2nc3ccccc3c(=O)[nH]2)c(=O)[nH]c1=O	none (no result: CHX counter, Shiga toxin inh, NS1 inh)
O=C(NC(=S)Nc1nc(-c2ccccc2)cs1)c1cccnc1	Pf growth 96h 12µM (no result: NS1 inh)
N#Cc1cnc(SCC(=O)NNC(=O)COc2cccc3ccccc23)nc1N	Pf growth 96h inconclusive
CN(C(=O)c1ccccc1C(=O)OCC(=O)Nc1ccc(S(N)(=O)=O)cc1)c1ccccc1	Pf growth 48h inconclusive (no result: CHX counter, Shiga toxin inh, NS1 inh)
Cc1ccc(-c2nnc(SCC#CCOC(=O)c3cccs3)o2)cc1	CHX counter 8.6, SARS PLpro yeast inconclusive (no result: Pf growth 96h)
COc1ccc(N(CC(=O)N2CCN(c3ccccc3F)CC2)S(=O)(=O)c2c(C)noc2C)cc1	Pf growth 96h 5.9µM
COc1ccc(C(=O)n2nc(C)c(Br)c2C)cc1	Pf growth 48h inconclusive, Pf growth 96h 0.465µM
Cc1ccc(-n2ncc3c(N4CCCC4)ncnc32)c(C)c1	Pf growth 96h inconclusive
CCn1c(CNC(=O)COc2ccc(C(C)C)cc2)nnc1SCC(=O)NC1CCCCC1C (stereo unspecified)	Pf growth 48h 11.7µM, Pf growth 96h 10.4µM
Cc1cccc(/C(N)=N/OC(=O)c2ccc(F)cc2)c1	Pf growth 48h inconclusive, CHX counter 73, Shiga toxin inh 86
CC(C)CNS(=O)(=O)c1ccc(CCC(=O)NCCC2=CCCCC2)cc1	Pf growth 48h inconclusive
CCCCCC[N+](C)(C)CCSSCC[N+](C)(C)CCCCCC	none
O=C(NCc1ccccc1)c1ccc(Cl)c(S(=O)(=O)N2CCCC2)c1	none (no result: Pf growth 48h, CHX counter, Shiga toxin inh, Pf growth 96h, NS1 inh)
O=c1oc(-c2ccc(Br)cc2)nc2ccccc12	CHX counter 26, Pf growth 96h 5.9µM (no result: Shiga toxin inh)
